The target in experiment [1] is T1, Ephrin type-A receptor 3 (Homo sapiens) (UniProt P29320).
T1 sequence (whole entry): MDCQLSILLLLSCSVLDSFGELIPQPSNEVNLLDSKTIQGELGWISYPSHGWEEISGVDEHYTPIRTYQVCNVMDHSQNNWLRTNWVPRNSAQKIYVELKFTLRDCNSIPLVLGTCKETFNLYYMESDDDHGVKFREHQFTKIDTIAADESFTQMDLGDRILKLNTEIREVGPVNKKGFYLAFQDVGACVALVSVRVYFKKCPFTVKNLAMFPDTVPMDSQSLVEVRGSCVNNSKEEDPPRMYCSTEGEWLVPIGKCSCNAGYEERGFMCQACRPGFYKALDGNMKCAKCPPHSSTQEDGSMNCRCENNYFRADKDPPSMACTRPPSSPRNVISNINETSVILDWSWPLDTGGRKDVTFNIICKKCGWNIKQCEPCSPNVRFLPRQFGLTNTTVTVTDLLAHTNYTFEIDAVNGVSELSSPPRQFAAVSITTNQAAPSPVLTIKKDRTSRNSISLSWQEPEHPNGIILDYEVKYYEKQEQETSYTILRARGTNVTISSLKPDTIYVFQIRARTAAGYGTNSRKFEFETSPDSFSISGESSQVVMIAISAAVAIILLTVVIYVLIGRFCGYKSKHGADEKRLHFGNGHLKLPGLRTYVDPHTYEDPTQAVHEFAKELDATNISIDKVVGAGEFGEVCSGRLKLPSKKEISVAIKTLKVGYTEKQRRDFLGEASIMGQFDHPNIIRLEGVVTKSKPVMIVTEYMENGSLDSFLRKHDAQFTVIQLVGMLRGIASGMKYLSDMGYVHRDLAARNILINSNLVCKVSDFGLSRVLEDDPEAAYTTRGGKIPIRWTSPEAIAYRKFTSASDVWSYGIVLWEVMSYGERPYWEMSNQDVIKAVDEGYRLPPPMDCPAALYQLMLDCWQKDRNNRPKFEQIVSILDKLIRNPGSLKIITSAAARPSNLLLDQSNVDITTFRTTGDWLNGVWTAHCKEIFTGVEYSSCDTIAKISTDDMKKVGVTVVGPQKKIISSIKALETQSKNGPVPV
To be noted: at 10 µM.

The target in experiment [2] is Ephrin type-A receptor 4 (Homo sapiens) (UniProt P54764). The note with it: at 1 µM.
Sequence of Ephrin type-A receptor 4 (Homo sapiens) (P54764 whole entry): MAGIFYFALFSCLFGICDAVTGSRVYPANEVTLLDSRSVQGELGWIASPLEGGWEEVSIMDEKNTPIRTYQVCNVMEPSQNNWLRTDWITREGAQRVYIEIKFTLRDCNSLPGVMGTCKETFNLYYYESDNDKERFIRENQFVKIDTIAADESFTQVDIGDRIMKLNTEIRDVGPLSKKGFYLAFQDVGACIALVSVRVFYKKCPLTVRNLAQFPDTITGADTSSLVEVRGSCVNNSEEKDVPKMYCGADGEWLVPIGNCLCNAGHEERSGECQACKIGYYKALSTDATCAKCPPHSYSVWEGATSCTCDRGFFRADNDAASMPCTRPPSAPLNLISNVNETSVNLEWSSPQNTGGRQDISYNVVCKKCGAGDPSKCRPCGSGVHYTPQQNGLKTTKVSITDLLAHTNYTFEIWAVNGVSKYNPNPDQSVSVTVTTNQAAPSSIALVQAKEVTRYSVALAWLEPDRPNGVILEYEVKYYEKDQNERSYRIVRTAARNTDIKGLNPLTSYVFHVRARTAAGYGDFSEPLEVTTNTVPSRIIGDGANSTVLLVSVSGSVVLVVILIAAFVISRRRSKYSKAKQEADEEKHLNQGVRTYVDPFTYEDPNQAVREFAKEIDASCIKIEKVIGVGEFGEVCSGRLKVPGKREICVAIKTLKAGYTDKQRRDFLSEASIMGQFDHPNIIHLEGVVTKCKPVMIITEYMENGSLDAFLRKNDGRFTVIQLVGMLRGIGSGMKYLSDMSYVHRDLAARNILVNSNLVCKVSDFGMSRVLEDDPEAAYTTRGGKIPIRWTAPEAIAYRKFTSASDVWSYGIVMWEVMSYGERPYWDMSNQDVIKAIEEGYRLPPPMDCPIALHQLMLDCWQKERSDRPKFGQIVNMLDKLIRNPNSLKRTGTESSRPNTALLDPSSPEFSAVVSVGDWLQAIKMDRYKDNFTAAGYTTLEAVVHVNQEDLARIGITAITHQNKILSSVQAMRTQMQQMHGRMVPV
For experiment [3] the target is unchanged. The note with it: at 10 µM.
The target of experiment [4] is Ephrin type-A receptor 5 (Homo sapiens) (UniProt P54756). To be noted: at 1 µM.
Sequence of Ephrin type-A receptor 5 (Homo sapiens) (P54756 whole entry): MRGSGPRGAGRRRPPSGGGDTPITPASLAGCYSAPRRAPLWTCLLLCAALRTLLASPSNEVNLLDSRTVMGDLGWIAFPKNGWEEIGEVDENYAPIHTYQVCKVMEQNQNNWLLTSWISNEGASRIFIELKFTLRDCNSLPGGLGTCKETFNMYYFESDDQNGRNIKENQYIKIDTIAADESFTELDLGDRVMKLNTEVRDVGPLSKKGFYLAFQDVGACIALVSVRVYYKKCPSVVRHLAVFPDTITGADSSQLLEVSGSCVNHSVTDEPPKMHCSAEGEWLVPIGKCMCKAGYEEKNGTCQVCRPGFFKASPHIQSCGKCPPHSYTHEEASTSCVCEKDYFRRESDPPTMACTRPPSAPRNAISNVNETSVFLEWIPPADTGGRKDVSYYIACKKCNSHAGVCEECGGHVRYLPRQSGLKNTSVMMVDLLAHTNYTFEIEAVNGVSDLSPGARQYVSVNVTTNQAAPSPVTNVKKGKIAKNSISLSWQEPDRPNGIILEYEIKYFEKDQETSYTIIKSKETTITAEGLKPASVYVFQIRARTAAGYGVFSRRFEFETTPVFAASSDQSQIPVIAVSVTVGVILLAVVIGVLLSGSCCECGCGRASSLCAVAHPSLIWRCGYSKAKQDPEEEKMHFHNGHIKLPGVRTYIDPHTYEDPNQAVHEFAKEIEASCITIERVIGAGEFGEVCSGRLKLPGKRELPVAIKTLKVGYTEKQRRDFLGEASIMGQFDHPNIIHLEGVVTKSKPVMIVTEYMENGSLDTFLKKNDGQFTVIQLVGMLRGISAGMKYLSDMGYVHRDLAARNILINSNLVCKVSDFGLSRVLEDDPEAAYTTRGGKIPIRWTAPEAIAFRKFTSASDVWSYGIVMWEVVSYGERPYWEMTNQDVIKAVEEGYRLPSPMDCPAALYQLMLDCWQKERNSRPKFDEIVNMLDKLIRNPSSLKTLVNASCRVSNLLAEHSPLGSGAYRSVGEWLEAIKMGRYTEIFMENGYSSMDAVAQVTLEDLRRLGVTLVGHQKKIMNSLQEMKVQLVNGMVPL
The target is the same in experiment [5]. The note with it: at 10 µM.
The target of experiment [6] is Ephrin type-A receptor 7 (Homo sapiens) (UniProt Q15375). The note with it: at 1 µM.
Sequence of Ephrin type-A receptor 7 (Homo sapiens) (Q15375 28-998 limits assumed): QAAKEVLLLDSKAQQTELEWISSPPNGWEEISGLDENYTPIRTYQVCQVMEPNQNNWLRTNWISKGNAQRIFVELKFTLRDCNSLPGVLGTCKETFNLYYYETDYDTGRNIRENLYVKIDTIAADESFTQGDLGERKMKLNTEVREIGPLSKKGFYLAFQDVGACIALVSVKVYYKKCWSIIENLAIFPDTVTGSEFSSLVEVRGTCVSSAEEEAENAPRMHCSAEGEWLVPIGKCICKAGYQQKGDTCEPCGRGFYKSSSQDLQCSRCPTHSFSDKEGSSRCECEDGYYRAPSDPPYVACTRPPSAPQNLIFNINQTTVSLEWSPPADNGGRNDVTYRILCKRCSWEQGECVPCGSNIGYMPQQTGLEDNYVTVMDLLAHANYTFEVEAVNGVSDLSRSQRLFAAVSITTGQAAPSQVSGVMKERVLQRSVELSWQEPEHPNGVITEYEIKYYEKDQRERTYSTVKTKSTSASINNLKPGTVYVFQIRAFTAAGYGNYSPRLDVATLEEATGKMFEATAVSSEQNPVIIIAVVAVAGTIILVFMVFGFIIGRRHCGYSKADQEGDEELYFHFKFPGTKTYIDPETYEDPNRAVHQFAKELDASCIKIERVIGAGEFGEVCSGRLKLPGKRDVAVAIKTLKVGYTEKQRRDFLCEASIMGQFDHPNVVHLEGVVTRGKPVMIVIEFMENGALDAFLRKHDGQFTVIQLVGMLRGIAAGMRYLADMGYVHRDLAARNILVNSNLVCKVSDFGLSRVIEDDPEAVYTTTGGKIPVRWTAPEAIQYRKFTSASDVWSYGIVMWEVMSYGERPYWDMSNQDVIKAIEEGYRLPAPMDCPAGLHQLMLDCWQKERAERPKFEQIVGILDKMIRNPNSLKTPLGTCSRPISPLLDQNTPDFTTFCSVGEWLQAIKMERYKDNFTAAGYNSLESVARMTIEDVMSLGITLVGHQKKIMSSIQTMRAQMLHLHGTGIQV
Experiment [7] has the same target. The note with it: at 10 µM.
Experiment [8] has as its target T2, Ephrin type-A receptor 8 (Homo sapiens) (UniProt P29322).
T2 sequence (whole entry): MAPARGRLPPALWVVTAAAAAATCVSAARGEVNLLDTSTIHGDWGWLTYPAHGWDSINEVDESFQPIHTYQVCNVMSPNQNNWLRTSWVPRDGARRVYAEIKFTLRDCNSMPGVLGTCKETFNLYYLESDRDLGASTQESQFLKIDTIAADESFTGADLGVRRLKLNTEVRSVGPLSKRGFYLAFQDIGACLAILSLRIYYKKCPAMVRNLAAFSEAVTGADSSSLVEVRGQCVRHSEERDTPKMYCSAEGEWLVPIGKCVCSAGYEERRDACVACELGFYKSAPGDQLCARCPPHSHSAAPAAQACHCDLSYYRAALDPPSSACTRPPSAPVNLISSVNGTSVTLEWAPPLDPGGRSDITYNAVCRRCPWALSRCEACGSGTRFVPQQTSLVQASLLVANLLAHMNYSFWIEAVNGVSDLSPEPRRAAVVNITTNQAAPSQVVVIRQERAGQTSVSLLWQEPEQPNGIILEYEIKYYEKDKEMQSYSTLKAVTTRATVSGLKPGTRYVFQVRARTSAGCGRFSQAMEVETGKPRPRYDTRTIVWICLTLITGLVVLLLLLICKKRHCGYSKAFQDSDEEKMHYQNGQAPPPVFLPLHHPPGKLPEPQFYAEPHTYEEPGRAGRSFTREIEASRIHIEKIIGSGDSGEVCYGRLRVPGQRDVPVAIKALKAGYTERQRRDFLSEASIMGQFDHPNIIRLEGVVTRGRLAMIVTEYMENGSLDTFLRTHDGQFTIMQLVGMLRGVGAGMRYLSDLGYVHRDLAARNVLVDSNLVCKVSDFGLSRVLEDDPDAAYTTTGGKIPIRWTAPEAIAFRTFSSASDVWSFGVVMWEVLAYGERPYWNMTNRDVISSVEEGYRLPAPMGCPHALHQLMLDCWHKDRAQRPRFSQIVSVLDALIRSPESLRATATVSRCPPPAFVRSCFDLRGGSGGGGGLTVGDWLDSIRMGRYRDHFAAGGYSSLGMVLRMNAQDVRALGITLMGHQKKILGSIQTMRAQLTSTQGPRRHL
To be noted: at 1 µM.

Experiment [9] concerns the target T2, Ephrin type-A receptor 8 (Homo sapiens). To be noted: at 10 µM.
The target of experiment [10] is T3, Ephrin type-B receptor 1 (Homo sapiens) (UniProt P54762).
T3 sequence (whole entry): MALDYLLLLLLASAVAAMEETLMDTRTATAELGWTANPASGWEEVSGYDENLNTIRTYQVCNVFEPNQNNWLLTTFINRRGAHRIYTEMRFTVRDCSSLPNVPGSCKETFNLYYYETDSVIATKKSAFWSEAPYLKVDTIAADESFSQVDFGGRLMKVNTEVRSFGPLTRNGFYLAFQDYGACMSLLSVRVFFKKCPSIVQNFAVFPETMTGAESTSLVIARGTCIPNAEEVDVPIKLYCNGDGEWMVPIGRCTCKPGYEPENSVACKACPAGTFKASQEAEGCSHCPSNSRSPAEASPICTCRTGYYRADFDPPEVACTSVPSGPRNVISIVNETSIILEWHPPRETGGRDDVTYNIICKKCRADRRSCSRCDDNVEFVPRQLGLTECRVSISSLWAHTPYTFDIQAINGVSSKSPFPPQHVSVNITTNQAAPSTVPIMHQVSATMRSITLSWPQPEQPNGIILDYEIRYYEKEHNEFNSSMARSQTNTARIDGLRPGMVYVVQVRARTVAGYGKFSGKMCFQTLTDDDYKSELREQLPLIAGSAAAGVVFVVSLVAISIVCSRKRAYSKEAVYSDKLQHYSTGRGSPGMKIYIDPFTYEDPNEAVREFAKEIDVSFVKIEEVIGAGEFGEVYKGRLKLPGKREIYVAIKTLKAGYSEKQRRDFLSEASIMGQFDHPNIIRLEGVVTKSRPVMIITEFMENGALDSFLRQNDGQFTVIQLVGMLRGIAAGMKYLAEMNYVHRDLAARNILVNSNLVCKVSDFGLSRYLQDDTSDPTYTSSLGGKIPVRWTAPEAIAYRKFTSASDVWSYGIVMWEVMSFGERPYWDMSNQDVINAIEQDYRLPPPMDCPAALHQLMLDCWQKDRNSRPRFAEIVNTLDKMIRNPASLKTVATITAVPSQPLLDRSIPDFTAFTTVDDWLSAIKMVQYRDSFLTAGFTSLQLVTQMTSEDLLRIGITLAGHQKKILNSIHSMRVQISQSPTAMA
To be noted: at 1 µM.

The structures appear in SMILES notation.

Residual activity data for one compound are collected here from ChEMBL document CHEMBL2218924, “A broad activity screen in support of a chemogenomic map for kinase signalling research and drug discovery” (Biochem J, 2013).

As a reminder, the residual activity is the signal under treatment as a percentage of the control signal.

As for `Cc1nc2cc3nc(-c4cccs4)cnc3cc2n1C`, the residual activity in [1] was 94%; in experiment [2], 115%; in [3], 96%; in experiment [4] it was 107%; in experiment [5], 114%; in [6], 104%. Besides, the residual activity turned out to be 90% in [7], 111% in experiment [8], 96% in [9] and 103% in experiment [10].
